# Experimental data reported in PubChem BioAssay (NCI).
# This is part of a sample that, as a whole, favours compounds with a hit. Of some 79,000 tested, about 15% had one in any assay. A number with no mark means an inactive call. Active and inactive are the calls of the source. Rule as the data show it: active = growth inhibition above about 70%; inactive = the rest. Where a SMILES comes first, the peptide text is derived from it.
# How the values were obtained:
# [1] = NCI Yeast Anticancer Drug Screen. Data for the rad50 strain (AID 155);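 also: 0% = growth of vehicle-only cultures of the same strain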; details: S. cerevisiae rad50 strain growth inhibition; at 50.0 µM; active compounds read high
# Summary of the method: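 Yeast carrying a defined DNA repair defect were exposed to test compounds, and growth was compared with vehicle-treated controls to give percent inhibition.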
# [2] = NCI Yeast Anticancer Drug Screen. Data for the mec2-1 strain (AID 157); details: S. cerevisiae mec2-1 strain, at 50.0 µM, active compounds read high
# Summary of the method: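 Compounds were applied to mec2-1 yeast cells. Their growth was then compared with that of vehicle-treated cultures to give growth inhibition.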
# [3] = NCI Yeast Anticancer Drug Screen. Data for the sgs1 mgt1 strain (AID 161);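 also: 0% = growth of cultures given vehicle only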; details: S. cerevisiae sgs1 mgt1 strain, at 50.0 µM, active compounds read high
# Summary of the method: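 Percent growth inhibition was derived by comparing compound-exposed mutant yeast with vehicle-exposed cultures. The strain carries alterations in DNA damage repair.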
# [4] = NCI Yeast Anticancer Drug Screen. Data for the cln2 rad14 strain (AID 165);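 also: 0% = growth equal to vehicle treated cultures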; details: S. cerevisiae cln2 rad14 strain, at 50.0 µM, active compounds read high
# Summary of the method: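 Strain: cln2 rad14 yeast, altered in cell cycle control and DNA damage repair. Read-out: growth inhibition vs vehicle.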
# [5] = NCI Yeast Anticancer Drug Screen. Data for the bub3 strain (AID 167); details: S. cerevisiae bub3 mutant strain, at 50.0 µM, active compounds read high
# Summary of the method: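 Compounds were applied to a genetically altered yeast strain carrying a cell-cycle control defect. Growth inhibition was scored against vehicle-treated controls.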
# [6] = NCI Yeast Anticancer Drug Screen. Data for the mlh1 rad18 strain (AID 175); details: S. cerevisiae mlh1 rad18 strain growth inhibition; at 50.0 µM; active compounds read high
# Summary of the method: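 A repair-deficient yeast strain is exposed to test compound, and growth is scored relative to vehicle-treated controls.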
SMILES,growth inhibition [1],growth inhibition [2],growth inhibition [3],growth inhibition [4],growth inhibition [5],growth inhibition [6]
COC(=O)c1ccc(Cl)cc1OCC(=O)Nc1ccccc1,-29.1%,-0.55%,-12.2%,-27.7%,-4.6%,-3.65%
CNCCSSCCN,-10.2%,-0.95%,-6.3%,-18.8%,2.6%,0.95%
O=C(Nc1ccccc1)c1nn(-c2cc(S(=O)(=O)O)c([N+](=O)[O-])cc2Cl)[n+](-c2cc(S(=O)(=O)[O-])c([N+](=O)[O-])cc2Cl)n1,-4.45%,-3.25%,-25.1%,-26.8%,-23.6%,2.3%
O=c1c2c([nH]n1-c1ccccc1)-c1ccccc1CS2,40.2%,15.9%,37.8%,9.55%,40.6%,28.9%
CCCc1c(C(=O)OCC)[nH]c(-c2ccc(-c3[nH]c(C(=O)OCC)c(CCC)c3C(=O)OCC)s2)c1C(=O)OCC,-11.8%,-11.3%,-21.6%,3%,-12.6%,-16.1%
CN(C)c1ccc(/C=C/c2nc3ccc([N+](=O)[O-])cc3[nH]2)cc1,-2.4%,3.6%,9.65%,14.2%,0.6%,0.1%
CC1(Cn2ccc(=O)[nH]c2=O)CC(C2(C)OCCO2)C(=O)O1 (stereo not given),-16.6%,-22.3%,-33.1%,-30.7%,-19%,-14.4%
O=C(O)c1cccc(/C=N/O)c1O,-16.9%,-3.25%,-6.45%,-10.5%,7.75%,8.55%
CCOC(=O)c1c(N=P(c2ccccc2)(c2ccccc2)c2ccccc2)nnc(-c2ccccc2)c1-c1ccccc1,-36.4%,-15.4%,10.9%,1.85%,-6.55%,6.5%
OC(CCCN1CCN2CCc3[nH]c4ccccc4c3C2C1)c1ccc(F)cc1 (stereo not given),23.9%,-1.8%,13.7%,14.3%,1.3%,10.8%
CCOC(=O)c1[nH]c(COC(C)=O)c2c1CCCCCCCCCC2,-6.1%,-9.75%,6.05%,41.2%,5%,-12.3%
CC12CCC(=O)C3C1CCCC32,-0.45%,-6.2%,-13.9%,1.2%,-2.15%,-21.6%
CC(C)c1ccc2c(c1)C=C1OC(=O)[C@]3(C)CCC[C@@]2(C)C13 (stereo not given in full),35.1%,21.9%,54.2%,40%,26.4%,17.1%
Oc1c(CN2CCOCC2)cc(CN2CCOCC2)cc1CN1CCOCC1,7.7%,0.5%,-5.4%,2.2%,6.6%,6.55%
Cc1cc(=O)c(C#N)c(C)o1,6.65%,10.2%,19.4%,-2.7%,-1.95%,10%
O=[N+]([O-])c1ccc2nc(/C=C(\O)c3ccccc3)c(NC34CC5CC(CC(C5)C3)C4)nc2c1,16.4%,-17.5%,13.9%,-39.4%,-17.8%,-2.35%
CNC(=O)Nc1cc(C)ccc1Cl,-0.9%,-6.05%,-8.55%,-70%,1.15%,-6.7%
CC1=c2c(oc3cc(O)c(Nc4c(C)cc(O)cc4O)c(C)c23)=CC(=O)C1=Nc1c(C)cc(O)cc1O,17.9%,7.8%,0.45%,-2.3%,-35%,18.4%
O=[N+]([O-])c1ccc(/C=C(/c2ccc([N+](=O)[O-])o2)S(=O)(=O)c2ccccc2)o1,86% (active),67.7%,92.1% (active),71.1% (active),61%,90.2% (active)
CCC(O)(c1ccccc1)c1ccccc1,1.7%,3.5%,-5.65%,4.15%,-19.8%,-4.8%

SMILES,growth inhibition [1],growth inhibition [2],growth inhibition [3],growth inhibition [4],growth inhibition [5],growth inhibition [6]
CCOC(=O)C1=C(OC(OCC)C([Se]c2ccccc2)C(C)C)CCC1 (stereo not given),65.8%,33.5%,65.2%,42.2%,58.6%,51%
CCOC(OCC)c1ccc(O)cc1,-4.4%,3.15%,20.3%,-19.2%,-2.2%,12.1%
Nc1nc2c(-c3ccc([N+](=O)[O-])cc3)nnn2c2cccc(Cl)c12,-9.7%,-15.8%,-18.4%,4.85%,-32.5%,-14.7%
CCC1(C(=O)OC)CCc2c(OC)ccc(OC)c2C1=O (stereo not given),-8.65%,-9.35%,0.1%,3.25%,-12.9%,-46.8%
CCCCCN(CCCCC)C(C)=O,6.85%,5.95%,2.3%,-0.65%,-2.15%,7.45%
Cc1ccc(Nc2nc(C)c(C(=O)C/C(=N/NC(N)=S)C(=O)Nc3cc(Cl)cc(Cl)c3)s2)cc1,-13.3%,-13.1%,15.6%,22.1%,-13.4%,-27.8%
CCc1[nH]c2ccc(C)cc2c1C(=O)c1cccnc1,5.3%,-0.15%,16.4%,7.2%,21.3%,7.6%
CC(C)(C)N[P+](Cc1ccc(C[P+](NC(C)(C)C)(NC(C)(C)C)c2ccccc2)cc1)(NC(C)(C)C)c1ccccc1,-3.05%,-10.1%,-0.9%,-13.5%,-2.1%,5.45%
CC(C)CC(N)C(=O)NC(C)C(=O)NC(CC(C)C)C(=O)O (stereo not drawn) (H-Leu-Ala-Leu-OH; configuration not given here),5.95%,21.4%,10.9%,1.9%,0.5%,-3.1%
C=C(Cl)C(Br)(CCl)CCC(Cl)C(C)C (stereo not given) (tested in a mixture with another compound),85% (active),86.3% (active),91% (active),91.5% (active),90.7% (active),73.8% (active)
COc1ccc(S(=O)(=O)N/N=C/c2cccc([N+](=O)[O-])c2O)cc1,9.3%,-3.7%,19.7%,2%,12%,32.6%
CCCCCCCCCCCCCCCCCCCCCCCCCC(=O)O,30.4%,-20.2%,32.5%,4.5%,23.9%,4.95%
Cc1ccc2c(N(C)C)cc(N(C)C)nc2c1C,-0.15%,4.4%,-9.2%,-48%,-1.1%,15.5%
Clc1ccc2sc(-n3ccc4ccccc43)nc2c1,-35.9%,-12.3%,-24.7%,7.65%,-15.4%,-30.7%
CCCC1CCN(c2ccc([N+](=O)[O-])cc2[N+](=O)[O-])CC1,1.75%,-4.75%,9.65%,-19.2%,38.2%,-1.15%
COc1ccccc1-c1cc(=O)c2cc(C)c(C)c(C(=O)O)c2o1,7.05%,3.95%,18.6%,29.7%,7.35%,11.8%
CCN(CC)CCN1C(=O)c2c(c(-c3ccccc3)c3ccccc3c2-c2ccccc2)C1=O,21.6%,35.2%,21.6%,13.2%,27.4%,28%
O=c1c2cnccc2cc2n1CCc1c-2[nH]c2ccccc12,88.4% (active),89.3% (active),88.8% (active),90.2% (active),69.8%,86.4% (active)
c1ccc2c(c1)N=C(c1cccc3ccccc13)CC(c1cccc3ccccc13)S2 (stereo not given),-28%,-20.9%,-46.5%,-3.25%,-18.9%,-37%
O=C(O)CC1CCCNC1 (stereo not given),-11.3%,1.95%,-13.7%,-18.6%,-16%,-16.3%
